Pol kappa inh = DNA polymerase kappa (human) inhibition | Q9UBT6 | purified Pol kappa, fluorescent DNA synthesis assay, 10 min | Potency, µM (highest dose often 107 µM), hits mostly inhibitors | hit rate 0.53% among 400,000
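Inhibition of 10 nM Pol kappa is measured by a fluorescent read-out at 0 and 10 min following addition of 50 nM substrate (final), with a 15-min room-temperature compound preincubation.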
Pol eta inh = blocks human DNA polymerase eta activity; Q9Y253; recombinant Pol eta, fluorescent DNA replication assay; Potency, µM (top dose mostly 114 µM), usual class: inhibitors; hit rate 1.2% among 390,000
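Pol eta (10 nM) was preincubated with compounds for 15 min at room temperature, after which fluorescent replication substrate (50 nM final) was added to start the reaction. Fluorescence was read kinetically at 0 and 10 min.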
L3MBTL1 block = L3MBTL1 (human) inhibition; AlphaScreen L3MBTL1–H3K9me1 peptide binding; Potency, µM (series often up to 57.1 µM), most hits filed as inhibitors; Q9Y468; hit rate 0.66% among 230,000; note: nearly all actives have a fitted effect of over 60% in size
Target sequence (Q9Y468 whole entry, looked up): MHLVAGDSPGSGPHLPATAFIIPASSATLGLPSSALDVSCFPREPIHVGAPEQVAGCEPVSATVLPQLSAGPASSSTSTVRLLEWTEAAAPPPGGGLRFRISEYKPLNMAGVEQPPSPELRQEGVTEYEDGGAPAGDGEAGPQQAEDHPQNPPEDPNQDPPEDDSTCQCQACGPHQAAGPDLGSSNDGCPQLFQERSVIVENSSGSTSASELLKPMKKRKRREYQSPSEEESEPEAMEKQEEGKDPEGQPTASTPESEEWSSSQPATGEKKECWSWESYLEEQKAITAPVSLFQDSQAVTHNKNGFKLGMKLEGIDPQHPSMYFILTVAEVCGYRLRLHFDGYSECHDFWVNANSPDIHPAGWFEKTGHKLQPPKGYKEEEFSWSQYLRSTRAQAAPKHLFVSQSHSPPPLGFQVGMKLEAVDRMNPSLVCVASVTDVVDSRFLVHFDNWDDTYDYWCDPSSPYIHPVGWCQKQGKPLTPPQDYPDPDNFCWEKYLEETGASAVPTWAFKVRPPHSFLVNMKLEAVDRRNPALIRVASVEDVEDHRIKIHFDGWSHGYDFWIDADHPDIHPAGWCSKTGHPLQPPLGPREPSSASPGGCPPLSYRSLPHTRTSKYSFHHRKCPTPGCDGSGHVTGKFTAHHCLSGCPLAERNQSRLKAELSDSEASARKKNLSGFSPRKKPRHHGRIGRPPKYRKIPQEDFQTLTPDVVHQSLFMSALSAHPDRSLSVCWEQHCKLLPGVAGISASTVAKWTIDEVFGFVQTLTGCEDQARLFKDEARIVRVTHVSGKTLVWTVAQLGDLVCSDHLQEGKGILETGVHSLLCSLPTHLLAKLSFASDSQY
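L3MBTL1 (50 nM) pre-complexed 30 min with biotinylated H3(1-15)K9me1 peptide (75 nM), then compounds added for 30 min at room temperature; AlphaScreen streptavidin donor/nickel chelate acceptor beads (10 ug/mL final) read after 30 min dark incubation.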
POLB inh = inhibitors of human DNA polymerase beta; Potency, µM (doses to about 114 µM), actives largely listed as inhibitors; P06746; hit rate 1.3% among 340,000; Pol beta primer extension/strand displacement, fluorescence kinetic
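Pol beta (10 nM) was preincubated with compound for 15 min at room temperature. The reaction was then started with 50 nM substrate and read immediately and after a further 10 min at room temperature.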
POLI inh = inhibitors of human DNA polymerase iota. Q9UNA4. Pol iota fluorescent replication assay, 10 min. Potency, µM (doses to about 115 µM), actives largely listed as inhibitors. hit rate 1% among 390,000. AID 588590
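Pol iota at 10 nM preincubated 15 min with compounds at room temperature; reaction started with fluorescent substrate, 50 nM final. Fluorescence read kinetically at 0 and 10 min; buffer-only wells as negative control.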
Numbers stand for hits; – = inactive; ? = inconclusive; · = no result shown. Hits are enriched below; roughly 2.4% of the tested compounds scored in any of these assays. Calls come from the whole dose curve; as a rule, active = well fitted curve in the direction sought with a large enough effect; inconclusive = small, poorly fitted or top-dose-only effect, or another doubt; inactive = no such curve, though single readings can be large; an effect the other way counts as inactive or inconclusive.

SMILES | Pol kappa inh | Pol eta inh | L3MBTL1 block | POLB inh | POLI inh
CN1CCN(c2ncc3nc(-c4ccccc4)c(=O)n(CCc4ccccc4)c3n2)CC1 | – | · | · | · | ·
O=C(C[N+]12CN3CN(CN(C3)C1)C2)c1ccc(Cl)cc1 | – | · | · | · | –
Cc1cccc(CNC(=O)CCCN2C(=O)CCn3nc(-c4cn(C)c5ccccc45)cc32)c1 | – | – | · | – | –
CSC1=NSC2=NC(=O)/C(=C/c3coc4ccc(O)cc4c3=O)C(=N)N12 | 39.8µM | 3.16µM | ? | 25.1µM | ?
CSc1ccccc1C(=O)Nc1nc2ccccc2[nH]1 | – | – | – | – | –
CCCCC1=CC2=C(c3ccco3)C(=O)C(C)(OC(=O)c3ccc(OC)cc3)C(=O)C2=CN1CCc1ccccn1 (configuration not stated) | – | – | · | 50µM | 11µM
CCc1nn(CC(=O)Nc2ccc(C)c(F)c2)c(=O)c2cc3cc(C)ccc3n12 | – | – | · | – | ?
Cc1cccc(NC(=O)C2CCCN2S(=O)(=O)c2ccc3nc(-c4ccccc4)[nH]c3c2)c1 (configuration not stated) | ? | 79.4µM | · | ? | ?
CCOc1ccc(-n2ccnc2SCC(=O)Nc2nc3ccc(C)cc3s2)cc1 | – | 89µM | · | 25µM | –
C=C(C(=O)O)c1ccc2ccccc2c1 | ? | · | · | · | 79µM
CCN1C(=O)/C(=C/C=C2\N(CC)c3cc(S(=O)(=O)N(C)C)ccc3N2c2ccccc2)SC1=S | ? | – | ? | 3.5µM | ?
CCOC(=O)c1c(NC(=O)CSc2nc3cccnc3n2C)sc(C(C)=O)c1C | – | – | – | – | –
O=C(Nc1ccc2oc(-c3ccncc3)nc2c1)c1cccs1 | – | ? | – | 22.4µM | –
CC(=O)c1cccc(NC(=O)c2ccc([N+](=O)[O-])o2)c1 | – | – | · | · | 79µM
O=C(/C=C/c1ccco1)Nc1ccc(S(=O)(=O)N2CCOCC2)cc1 | – | – | – | – | –
CCn1c(=O)cc(OCC(=O)NCc2ccc(F)cc2Cl)c2ccccc21 | – | – | · | – | –
CCC(C)C(=O)OC1CC(O)C=C2C=CC(C)C(CCC(O)CC(O)CC(=O)O)C21 (configuration not stated) | – | · | · | · | ·
CCC(C)Sc1nc2c(c(=O)[nH]1)C(c1cccs1)C1=C(CCCC1=O)N2 (configuration not stated) | – | ? | · | 25.1µM | ?
COc1ccc(NC(=O)COc2ccc(/C=C/c3cccc[n+]3C)cc2OC)cc1 | ? | – | · | 11µM | 45µM
O=C(c1cc(C2CC2)nn1-c1ccccc1)N1CCN(Cc2c(F)cccc2Cl)CC1 | – | – | – | · | –
OCC1OC([S-])[C@H](O)C(O)C1O.[Au+] (some centres not stated) | 5.01µM | · | · | · | ·
O=C(COCc1cc(-c2ccc3c(c2)OCO3)on1)Nc1cc(C(F)(F)F)ccc1Cl | – | – | · | – | –
O=C(CCc1ccc(S(=O)(=O)N2CCOCC2)cc1)N/N=C/c1ccc(F)cc1F | – | – | – | – | –
O=[N+]([O-])c1cccc(-c2ccc(/C=N/NC(=S)Nc3ccccc3)o2)c1 | – | – | – | – | –
N[C@@H](Cc1cnc[nH]1)C(=O)Nc1ccc2ccccc2c1 | – | – | · | · | –
SMILES | Pol kappa inh | Pol eta inh | L3MBTL1 block | POLB inh | POLI inh
Cc1ccc(O)c(CP(=O)(c2ccccc2)c2ccccc2)c1 | – | – | – | – | –
Cc1c(Cl)cccc1NC(=O)Cn1cnc2nc3c(cc2c1=O)CCCC3 | – | – | · | – | –
CC(C)C(=O)Nc1cccc(-c2nc3ccccc3o2)c1 | – | – | · | ? | –
CC(C)C(NS(=O)(=O)c1ccccc1)C(=O)NC1CCCC1 (configuration not stated) | – | – | · | – | ?
COc1ccccc1-c1nnc(SCC(=O)c2ccc(Cl)cc2)n1-c1ccccc1 | – | – | · | – | –
N#C/C(=C\c1ccc(O)c(O)c1)C(=O)NCCc1ccccc1 | ? | 8.9µM | – | – | ?
COc1cccc(/C=C/C(=O)OCC(=O)NCCNC(=O)COC(=O)/C=C/c2cccc(OC)c2)c1 | – | – | – | · | –
Cc1ccnc2c(Cl)cccc12 | – | · | · | · | –
CC1=NN(Cc2cc(C(C)(C)C)c(O)c(C(C)(C)C)c2)C(=O)C1 | – | – | – | – | ?
Cc1cccc(OCC(=O)N/N=C/c2sc(=O)n(Cc3cccc(C(=O)O)c3)c2Cl)c1 | – | – | – | – | –
C/C(CC(=O)Nc1cccc(Cl)c1Cl)=N\NC(=O)c1ccccc1C | – | – | ? | 50.1µM | –
Oc1ccc(/C=N/Nc2cc(N3CCCC3)nc(N3CCCC3)n2)cc1 | – | – | – | – | 3.5µM
COC(=O)C(NC(=O)CCc1c(C)nc2c(-c3ccccc3)c(C)nn2c1C)C(C)C (configuration not stated) | – | – | · | – | –
O=C(c1ccc2ccccc2c1)N1CCN(S(=O)(=O)/C=C/c2ccccc2)CC1 | – | – | – | – | –
CCc1ccc(C2=C(C)C(N3CCC(C(=O)Nc4ccc(F)cc4)CC3)=NS2(=O)=O)cc1 | – | · | · | 22µM | ?
Cc1ccc(N(CC(O)COCc2ccco2)S(=O)(=O)c2ccc(C)cc2)cc1 (configuration not stated) | 89.1µM | 50.1µM | · | 22.4µM | ?
COc1ccc(CCNC(=O)c2c(C)nn(-c3ccc(F)cc3)c2-n2cccc2)c(OC)c1OC | – | – | · | – | –
CCc1ccc2oc(C(=O)Nc3ccccc3C(=O)OC)cc(=O)c2c1 | – | – | · | – | –
O=S(=O)(Nc1nc(-c2ccccc2)cs1)c1cc(Cl)ccc1Cl | – | ? | – | 44.7µM | ?
Cc1c(C(=O)Nc2cccc(Cl)c2)oc2ccc(S(=O)(=O)N(C)C3CCCCC3)cc12 | – | – | · | – | –
CC1(OC(=O)C2CCCC2)C(=O)C=C2C=C(c3ccsc3)OC=C2C1=O (configuration not stated) | ? | 31.6µM | · | 35.5µM | 44.7µM
N#CCCn1c(=O)c(-c2cccc(C#N)c2)nc2cnc(Oc3cccc(Cl)c3)nc21 | – | · | · | · | ·
Cc1ccc2nc(Nc3ccc(F)cc3)c3nncn3c2c1 | – | – | · | 32µM | –
Cc1oc2c(c(C)cc3oc(=O)c(CC(=O)NCCc4ccc(Cl)cc4)c(C)c32)c1C | – | – | · | – | –
COc1ccc2nc(C)cc(N/N=C/c3ccccc3)c2c1 | ? | ? | – | · | –
SMILES | Pol kappa inh | Pol eta inh | L3MBTL1 block | POLB inh | POLI inh
O=C(CSc1ccsc1[N+](=O)[O-])NC1CCCC1 | – | 56µM | · | ? | 45µM
O=C(O)CCCCCn1c(SCC(=O)N2CCCC2)nc2ccsc2c1=O | – | – | – | – | ?
CCCCSCCCNC(=O)c1ccc(CS(=O)(=O)c2ccc(OC)cc2)o1 | – | – | · | – | –
O=C(O)COc1ccccc1/C=N/NC(=O)c1cc2ccccc2cc1O | ? | – | – | – | 14µM
O=C(O)c1ccc(S(=O)(=O)c2ccc3c(c2)C(=O)N(NC(=O)c2ccc(O)cc2)C3=O)cc1 | – | – | – | 28µM | –
Cc1cnc(C(=O)OCC(=O)c2csc(N3CCCCC3)n2)cn1 | – | 25µM | ? | 45µM | ?
Cn1c2c(sc1=O)CCC2 | – | – | · | · | –
